TGFb inhibitor – blocks TGF-b signaling. HepG2 CAGA-GFP TGF-b/SMAD3 reporter, GFP fluorescence, 18 h; TGF-beta stimulated, 500 pg/mL final. Potency, µM (titrated, usually from 46.1 µM), hits mostly inhibitors. actives 1.2% (n = 410,000); further: nearly all actives have a fitted effect of over 65% in size
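Smad-responsive CAGA-GFP expression was quantified in HEPG2 cells exposed to compounds and 500 pg/mL final TGF-beta for 18 h at 37 degrees C; unstimulated wells defined full inhibition.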
Nrf2 activator – activates Nrf2 signaling | AREc32 ARE-luciferase reporter (MCF7-derived line), luminescence, 24 h | Potency, µM (series often up to 46.1 µM), hits mostly activators | actives 0.31% (n = 410,000) | AID 624171; further: nearly all actives have a fitted effect of over 65% in size
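AREc32 cells carrying an ARE-driven firefly luciferase, 1000 cells/well in OPTI-MEM with 5% FBS, dosed after overnight attachment and incubated 24 hr at 37 deg C. Steady-Glo luminescence read after 30 min at RT.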
A549 viability – A549 cytotoxicity, counter-screen for Nrf2 inhibitors | actives 0.16% (n = 390,000) | Potency, µM (series often up to 46 µM), most hits filed as inhibitors | A549 ARE-Fluc cells, CellTiter-Fluor viability, 18-24 h
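Cytotoxicity counterscreen: CellTiter-Fluor fluorescence was measured in A549 ARE_Fluc cells after 18-24 h of compound exposure in a concentration series. The subsequent BugLite luminescent read reports ARE-luciferase activity.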
Nrf2 inh – blocks Nrf2 signaling; A549 ARE-Fluc reporter, luciferase luminescence, 18-24 h; Potency, µM (doses to about 46 µM), actives largely listed as inhibitors; actives 2.1% (n = 360,000); AID 504444; further: nearly all actives have a fitted effect of over 60% in size
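Cells were seeded and rested 2 h, then exposed to compounds for 18-24 h. CellTiter-Fluor was read first as a viability measure. BugLite was added 15 min before the final luminescent read of ARE-luciferase activity in A549 cells.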
HepG2 tox-1 – HepG2 cytotoxicity, counter-screen for TGF-b inhibitors | actives 0.76% (n = 410,000) | Potency, µM (titrated, usually from 46.1 µM), actives largely listed as cytotoxic | HepG2 CAGA-GFP viability, ATP luminescence, 18 h
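CellTiter-Glo luminescence gave cytotoxicity after 18 hours at 37 degrees C. The cells were HepG2 CAGA-GFP in 1% FBS DMEM, stimulated with 500 pg/mL TGF-beta after compound addition. %Activity was normalised to no-cell wells (complete cell-killing) and DMSO (no toxicity), and curves were fitted and classified.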
TGFb CAGA inh – confirmation of TGF-b signaling inhibitors in HepG2 reporter cells | shares compounds with TGFb inhibitor | HepG2 CAGA-GFP TGF-b reporter, GFP fluorescence, 18 h; cells stimulated with TGF-beta, 500 pg/mL | Potency, µM (series often up to 46.1 µM), usual class: inhibitors | actives 63% (n = 1,600) | AID 720534; further: nearly all actives have a fitted effect of over 65% in size
HepG2 tox-2 – counter-screen for TGF-b inhibitors: cytotoxicity in HepG2 cells | AID 720535 | HepG2 CAGA-GFP viability, ATP luminescence, 18 h; cells stimulated with TGF-beta, 500 pg/mL | actives 27% (n = 1,600) | Potency, µM (series often up to 46.1 µM), most hits filed as inhibitors | shares compounds with TGFb inhibitor; further: nearly all actives have a fitted effect of over 70% in size
CCL64 TGFb inh – orthogonal confirmation of TGF-b inhibitors in CCL64 cells | shares compounds with TGFb inhibitor | CCL64 CAGA-GFP reporter, TGF-b stimulated, GFP fluorescence, 18 h | Potency, µM (highest dose often 46.1 µM), actives largely listed as inhibitors | actives 41% (n = 1,600); further: nearly all actives have a fitted effect of over 65% in size
TGFb COP inh – validation of TGF-b inhibitors in HepG2 COP promoter reporter; shares compounds with TGFb inhibitor; HepG2 COP-GFP TGF-b reporter, GFP fluorescence, 18 h; cells stimulated by added recombinant TGF-beta; Potency, µM (titrated, usually from 46.1 µM), most hits filed as inhibitors; actives 3% (n = 1,600); further: nearly all actives have a fitted effect of over 70% in size
Numbers stand for hits; n = inactive; u = inconclusive; x = no result shown; [ ] = remark or other dose. Only some compounds are listed: those with a hit (about 3.6% of all), similar ones and a draw of the others. The call rests on the fitted dose curve; in most records, active means well fitted curve in the direction sought with a large enough effect; inconclusive means small, poorly fitted or top-dose-only effect, or another doubt; inactive means no such curve, though single readings can be large; an effect the other way counts as inactive or inconclusive.

SMILES | TGFb inhibitor | Nrf2 activator | A549 viability | Nrf2 inh | HepG2 tox-1 | TGFb CAGA inh | HepG2 tox-2 | CCL64 TGFb inh | TGFb COP inh
O=C1c2ccccc2C(=O)c2c1oc(C(F)(F)F)c2C(=O)c1ccccc1 | 1.1µM | n | u | u | 1.1µM | 4.6µM | 4.1µM | 4.6µM | 3.7µM
Cc1ccccc1N=C(NOCc1ccc(Cl)cc1Cl)c1nonc1N | n | n | n | u | n | x | x | x | x
O=C(NCC1CCCO1)c1ccccc1NS(=O)(=O)c1cc([N+](=O)[O-])ccc1Cl (centres undefined) | n | n | n | n | n | x | x | x | x
O=C(COc1ccc(Cl)cc1Cl)NCCSc1ccc(Cl)cc1 | 16µM | n | n | n | n | u | u | u | n
COc1cc(OC)c2ccc(=O)oc2c1C(CC(=O)N1CCOCC1)c1ccc2c(c1)OCO2 (centres undefined) | n | n | n | n | n | x | x | x | x
O=C(Nc1cccc([N+](=O)[O-])c1)c1cc2ccccc2cc1O | 4µM | n | u | u | n | 6.5µM | 4.1µM | 4.6µM | n
O=C(C(=Cc1ccc(F)cc1)C(=O)c1ccccc1)c1ccccc1 | 8.9µM | n | x | x | n | 3.7µM | u | 13µM | n
O=C(c1cccc2ccccc12)N1CCN(c2ccc([N+](=O)[O-])c(N3CCOCC3)c2)CC1 | n | n | n | u | n | x | x | x | x
Cc1cccc(N2CCN(C(=O)CCCSc3nc4ccccc4[nH]3)CC2)c1C | u | n | n | u | n | u | u | 13µM | n
Cc1cccc(CNc2ccc(C(CC(N)=O)NC(=O)Cc3cccc4ccccc34)cc2[N+](=O)[O-])c1 (centres undefined) | u | n | u | u | n | u | u | 1.64µM | n
NC(Cc1ccccc1)c1csc(NC(=O)Nc2ccccc2Oc2ccccc2)n1 (centres undefined) | u | n[9.22 µM] | x | x | n | x | x | x | x
Cc1nc2c(o1)C(=O)c1ccccc1C2=Nc1ccccc1 | 1.3µM | n | u | u | 1.4µM | 3.7µM | 4.1µM | 5.8µM | 4.1µM
CC(C)(C)c1ccc(NC(=O)COC(=O)c2ccccc2OCC(=O)Nc2ccc(Br)cc2)cc1 | n | x | x | x | n | x | x | x | x
NC(=O)CC(NC(=O)Cc1cccc2ccccc12)c1ccc(N2CCC(Br)CC2)c([N+](=O)[O-])c1 (centres undefined) | 12.6µM | n | n | u | n | u | n | u | n
O=[N+]([O-])c1cccc2c(N3CCCC3)ccnc12 | 7.1µM | n | u | u | 5.6µM | 7.3µM | 16µM | u | u
CC(C)(C)c1ccc(Cn2cnc(-c3ccc([N+](=O)[O-])cc3)c2)cc1 | 8.9µM | n | u | u | n | 21µM | u | u | n
CCOc1ccc(NC(=O)COc2ccc(C(=O)NCc3cccnc3)cc2OC)cc1 | n | n | n | n | n | x | x | x | x
O=C(Nc1ccc(O)cc1)c1cc(S(=O)(=O)N2CCCC2)ccc1Cl | n | n | n | u | n | x | x | x | x
C[C@]12CCC(=O)C=C1CC[C@@H]1[C@@H]2CC[C@@]2(C)[C@H]1CC[C@@]21CCC(=O)O1 | n | n | n | n | n | x | x | x | x
CC(=O)N1c2ccc(S(=O)(=O)N3CCN(c4cccc(Cl)c4)CC3)cc2CC1C (centres undefined) | n | n | n | u | n | x | x | x | x
OC(c1cc(-c2ccc(C(F)(F)F)cc2)nc(C(F)(F)F)c1)C1CCCCN1 (centres undefined) | 2.8µM | n | n | n | n | 6.5µM | 23µM | 23µM | u
COc1cc(NC(=O)N2CCc3nc(Nc4cc(Cl)cc(Cl)c4)ncc3C2)cc(OC)c1OC | 18µM | n | x | x | n | 21µM | u | 7.3µM | n
N#CCSc1nnc(-c2sc3ccccc3c2Cl)o1 | n | u | n | n | n | x | x | x | x
O=C(CN1C(=O)NC2(CCCC2)C1=O)OCc1ccc(Br)cc1 | n | n | n | n | n | x | x | x | x
Cn1c(CCCOc2ccc(Cl)cc2Cl)nnc1SCC(=O)Nc1cccc(F)c1 | n | n | n | n | n | x | x | x | x
SMILES | TGFb inhibitor | Nrf2 activator | A549 viability | Nrf2 inh | HepG2 tox-1 | TGFb CAGA inh | HepG2 tox-2 | CCL64 TGFb inh | TGFb COP inh
NC(=O)CC(NC(=O)Cc1ccc(Br)cc1)c1ccc(N2CCN(c3ccccn3)CC2)c([N+](=O)[O-])c1 (centres undefined) | 7.94µM | n | n | u | n | u | u | n | n
COc1ccc(-c2cc(-c3ccccc3O)[nH]n2)cc1 | 10µM | n | n | u | n | u | u | u | n
CCOc1ccc(CCN2C(=S)N([C@@H](Cc3ccc(O)cc3)CN3CCC[C@@H]3CN3C(=S)NC[C@@H]3CC(C)C)C[C@@H]2CC(C)C)cc1 | 4.47µM | n | x | x | n | u | n | 16.4µM | n
COc1ccc(-c2cc(-c3c(O)c(OC)c4occc4c3OC)[nH]n2)cc1OC | 7.9µM | n | u | 13µM | n | u | u | u | n
O=C(c1cccc(S(=O)(=O)N2CCCC2)c1)N1CCN(c2ccccc2)CC1 | n | n | n | u | n | x | x | x | x
COC(=O)c1sc(NC(=O)CSc2nnnn2-c2ccc(C)cc2C)nc1C | n | n | n | n | n | x | x | x | x
COc1ccc(C(=O)Nc2ccccc2[N+](=O)[O-])cc1S(=O)(=O)N1CCOCC1 | u | u | n | n | n | x | x | x | x
Cc1ccccc1OCC(O)Cn1c(=N)n(Cc2ccccc2)c2ccccc21 (centres undefined) | 7.1µM | n | n | n | 7.9µM | u | u | u | n
Cc1cc(C)c(OCC(=O)Nc2nc(-c3ccccn3)cs2)c(C)c1 | 10µM | n | u | u | n | u | n | u | n
C(=C\c1ccccc1)/CN1CCN(C(c2ccnc3ccccc23)c2nnnn2-c2ccc3c(c2)OCCO3)CC1 (centres undefined) | u | n | x | x | n | 15µM | n | u | n
O=c1c(-c2ccco2)[n+]([O-])c2ccccc2n1OCc1ccccn1 | n | u | n | n | n | x | x | x | x
COc1ccc2nc3cc(Cl)ccc3c(C#N)c2c1 | n | n | n | u | n | x | x | x | x
CN(CC(=O)Nc1ccccc1Cl)C(=O)COC(=O)c1ccc([N+](=O)[O-])cc1Cl | u | n | n | n | n | x | x | x | x
COc1ccc(NC(=O)c2oc3ccc(S(=O)(=O)N4CCCCC4)cc3c2C)cc1 | n | n | n | x | n | x | x | x | x

High-throughput results deposited in PubChem BioAssay by National Center for Advancing Translational Sciences (NCATS).
